# Test results from the supplement of paper PMC6555819.
# Assays:
# Assay in all cases: PBM binding z-score (relative to random genomic background probes); higher = stronger binding; sequences stand for … in GC…GCGATTGACAGCGTAGAATGAAGG
# [1] = test system: FXR:RXRa (NR concentration 270 nM, RXRa partner concentration 90 nM)
# Outline: (§1)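 Scanned fluorescence from custom Agilent 4×180K protein-binding microarrays was regression-normalized. Binding z-scores use random background probes as reference. Ligand-free nuclear receptor dimers were incubated on the arrays for 1 h and detected with antibodies against each partner (one per run).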
# [2] = test system: LXRa:RXRa (NR concentration 270 nM, RXRa partner concentration 90 nM)
# Outline: as §1
# [3] = test system: LXRa homodimer (NR concentration 270 nM)
# Outline: as §1
# [4] = test system: LXRb:RXRa (NR concentration 270 nM, RXRa partner concentration 90 nM)
# Outline: as §1
# [5] = test system: LXRb homodimer (NR concentration 270 nM)
# Outline: as §1
# [6] = test system: PPARa:RXRa (NR concentration 270 nM, RXRa partner concentration 90 nM)
# Outline: as §1
# [7] = test system: PPARg:RXRa (NR concentration 180 nM, RXRa partner concentration 90 nM)
# Outline: as §1
# [8] = test system: PPARg:RXRa 270nM:90nM, anti-RXR (NR concentration 270 nM, RXRa partner concentration 90 nM)
# Outline: as §1
# [9] = test system: PPARg:RXRa 30nM:10nM, anti-RXR (NR concentration 30 nM, RXRa partner concentration 10 nM)
# Outline: as §1
# [10] = test system: PPARg:RXRa 90nM:30nM, anti-RXR (NR concentration 90 nM, RXRa partner concentration 30 nM)
# Outline: as §1
# [11] = test system: PPARg:RXRa DBDmut IVT, anti-RXR (DBD mutation: RXRa K156A/R161A, NR concentration 270 nM, RXRa partner concentration 90 nM)
# Outline: as §1
# [12] = test system: PPARg:RXRa IVT, anti-PPARg (NR concentration 270 nM, RXRa partner concentration 90 nM)
# Outline: as §1
# [13] = test system: PPARg DBDmut IVT, anti-PPARg (DBD mutation: PPARg1 K132A/R137A, NR concentration 270 nM)
# Outline: as §1
# [14] = test system: PPARg homodimer (NR concentration 180 nM)
# Outline: as §1
# [15] = test system: PXR:RXRa (NR concentration 270 nM, RXRa partner concentration 90 nM)
# Outline: as §1
# [16] = test system: PXR homodimer (NR concentration 270 nM)
# Outline: as §1
# [17] = test system: RARa:RXR (NR concentration 270 nM, RXRa partner concentration 90 nM)
# Outline: as §1
# [18] = test system: RARa homodimer (NR concentration 270 nM)
# Outline: as §1
# [19] = test system: RARb:RXRa (NR concentration 270 nM, RXRa partner concentration 90 nM)
# Outline: as §1
# [20] = test system: PPARg DBDmut:RXRa IVT, anti-PPARg (DBD mutation: PPARg1 K132A/R137A, NR concentration 270 nM, RXRa partner concentration 90 nM)
# Outline: as §1
Sequence,PBM binding z-score [1],PBM binding z-score [2],PBM binding z-score [3],PBM binding z-score [4],PBM binding z-score [5],PBM binding z-score [6],PBM binding z-score [7],PBM binding z-score [8],PBM binding z-score [9],PBM binding z-score [10],PBM binding z-score [11],PBM binding z-score [12],PBM binding z-score [13],PBM binding z-score [14],PBM binding z-score [15],PBM binding z-score [16],PBM binding z-score [17],PBM binding z-score [18],PBM binding z-score [19],PBM binding z-score [20]
CGAACTAGGTCACCAGGAAAGTGAAGAGGTTGGA,3.52,2.48,-0.13,1.69,-0.3,5.05,8.48,7.2,5.35,6.86,8.65,8.74,0.796,2.05,1.48,-0.0939,2.37,0.814,4.29,
AGTCAAAGGTCACTAGGTAACGTAAGATTCAGCT,7.63,6.45,2.46,5.48,2.78,6.42,,8.5,6.26,8.47,5.65,7.5,0.924,4.05,4.94,1.04,5.94,2.79,,1.54
ATATGTAGGTTAGGGTCATTCCGAAAGTAGGGAA,4.95,3.68,1.27,4.26,1.53,5.69,7.77,6.58,4.22,6.26,6.18,6.86,1.28,2.67,4.29,1.79,4.8,1.82,3.43,
CGAACTAGGTCACCAGGACAGTGATGAGGTTGGA,3.92,2.37,0.0863,1.49,-0.567,4.96,8.57,6.62,4.75,6.58,7.98,8.61,0.614,2.34,1.5,0.423,2.69,0.546,4.16,
TCATATAGGTGAAAGGTGAAAGTCGGTGTGGTAA,2.9,2.52,0.284,2.76,0.0843,6.44,,9.98,10.2,12.3,7.6,7.55,1.28,3.1,3.01,0.351,4.34,1.1,2.78,3.38
CAAACTAGGTCAAGGTCAAAGTAGGTTTGTGCCA,7.18,5.78,4.55,4.82,1.64,6.41,,8.19,6.7,8.63,8.75,8.96,3.69,5.67,5.46,2.97,5.43,2.61,5.31,4.01
ATATGTAGGTTAGGGTCATTCTGAAAGTAGGGAA,4.59,3.97,1.34,4.53,1.8,5.46,7.45,6.24,3.83,5.9,6.26,6.44,1.97,2.88,4.18,1.87,,1.91,3.35,
ATATGTAGGTTAGGGTCCTTCAGAAAGTAGGGAA,0.884,0.754,0.168,1.21,0.702,3.14,4.35,3.79,1.56,2.95,6.21,6.11,1.93,1.37,0.573,0.477,0.72,0.953,1.03,
CGAACTAGGTCAACGGACAGTGAAAGGCGACGTA,3.7,2.16,-0.117,1.22,-0.431,4.75,8.09,6.86,4.42,6.52,8.1,8.37,-0.094,1.63,0.839,-0.0597,1.77,-0.351,3.89,
ATATGTAGGTTAGGTTCATTCAGAAAGTAGGGAA,1.59,2.28,0.871,2.34,1.28,4.1,4.93,4.37,2.49,4.03,6.23,5.61,2.4,1.77,2.89,2.26,2.24,1.68,1.5,
CGAACTAGGTCAAAGGACAGTCAAAGGCGACGTA,4.15,2.73,-0.061,1.89,-0.231,5.68,10.2,8.68,8.42,9.11,8.1,8.4,2.46,1.64,1.39,-0.21,2.49,0.35,3.87,
ATATGTAGCTTAGGGTCATTCAGAAAGTAGGGAA,4.3,4.47,1.67,4.49,1.7,4.7,2.42,3.28,1.35,2.4,0.587,2.1,1.21,1.78,4.04,0.915,4.2,1.36,3.24,
CGGACTAGGTCACCAGGACAGTGAAGAGGTTGGA,3.78,2.23,-0.177,1.34,-0.742,4.41,8.1,6.5,4.18,5.97,7.92,8.27,0.234,1.95,1.24,-0.197,2.09,-0.221,4.15,
CAAACTAGGTCAAGGGGTCAAAGTCCGCTTCCCG,7.14,6.22,3.83,6.08,1.17,6.9,,8.96,8.47,9.27,8.13,8.72,1.52,6.55,6.31,1.78,7.88,1.67,5.46,0.711
CGAACTAGGTCACCAGCACAGTGAAGAGGTTGGA,4.03,2.42,0.171,1.53,-0.224,5.12,8.39,7.01,4.62,6.53,8.34,8.76,0.181,1.79,1.41,0.0792,2.39,0.262,4.11,
TCATATAGGTTAAAGGTGAAAGTCGGTGTGGTAA,4.54,4.09,0.882,3.59,0.683,6.28,,9.55,10.5,11.5,6.74,6.73,1.26,3.22,3.73,0.749,6.33,2.29,2.9,2.27
CGAAATAGGTCAAAGGACAGTGAAAGGCGACGTA,6.11,4.45,0.474,3.47,0.71,5.96,9.28,8.26,7.99,8.72,7.36,7.35,0.994,2.41,2.34,-0.0747,3.92,0.491,4.49,
ATATGTAGGGTAGGGTCATTCAGAAAGTAGGGAA,4.09,4.09,2.32,5.19,4.59,5.28,7.32,5.53,3.19,4.91,6.28,5.96,4.11,2.93,4.39,2.67,4.44,2.33,3.21,
TTATCAAGGTGAAAGGTCGTTGATGCACGCCTTG,3.92,3.41,0.476,2.84,0.104,5.86,,9.22,9.21,11,4.86,6.15,1.43,2.37,3.99,0.766,5.9,0.465,,1.25
ATATGTAGGTTAGGGTTATTCAGAAAGTAGGGAA,2.3,2.27,0.961,2.84,1.66,4.11,5.61,5.21,3.18,4.8,6.88,6.54,2.32,2.77,2.33,1.31,2.55,1.94,1.57,
CGAACTAGGTCACCAGGACTGTGAAGAGGTTGGA,4.32,2.55,-0.155,1.59,-0.403,5.08,8.54,6.81,4.45,6.79,8.46,8.71,1.86,3.94,1.55,-0.354,2.79,0.25,4.27,
ATATGTAGGTTACGGTCATTCAGAAAGTAGGGAA,2.04,2.49,1.64,1.74,1.02,4.35,7.06,5.67,3.24,5.02,7.69,8.18,1.83,2.04,0.971,0.516,1.47,0.836,2.89,
AGTCAAAGTTCACTAGGCAACGTAAGATTCAGCT,5.28,5.12,2.72,2.89,0.757,4.5,,6.21,3.31,5.38,1.55,3.93,0.663,1.75,3.81,2.09,3.04,0.611,4.78,1.31
ATATGTAGGTTAGGGTCAATCAGAAAGTAGGGAA,4.67,3.66,0.491,3.9,1.23,5.48,7.67,6.41,3.89,5.93,6.1,6.62,1.96,2.82,3.61,1.38,4.43,1.88,3.59,
CGTCCAAGGTCAATGTTAGGTCAGTGAAAGCATT,6.44,5.88,2.85,4.38,1.35,5.51,,4.66,0.937,3.1,2.85,3.43,-0.256,3.57,4.77,1.6,5.78,1.18,,-0.0958
ATATGTAGGTTAGGGTCATTGAGAAAGTAGGGAA,4.91,4.11,1.17,4.32,2.74,5.89,7.58,6.31,4.39,5.93,6.25,6.47,1.4,2.67,4.2,1.72,4.69,2.38,3.59,
GGAACTAGGGCAAAGTTGATAGCATCTGTCGACG,-0.124,-0.2,-0.596,0.16,-0.519,5.37,,8.84,8.63,9.67,7.94,7.8,2.6,2.98,-0.217,-0.423,0.0303,-0.192,1.48,3.88
ATCGAAAGGTCGTGACGTGAGTATACAGAAAGGC,5.34,3.84,-0.0538,3.03,0.128,4.8,,3.82,1.41,2.77,-0.00761,1.68,0.662,1.61,2.98,0.0582,3.7,0.369,3.74,1.56
CCTAGTTGGTCAGGAGGTCCCACACCGGATATGA,0.0406,-0.213,0.429,-0.248,0.251,-0.0736,,0.194,-0.0977,-0.144,0.207,0.483,-0.0969,1.06,-0.0476,0.63,-0.0305,0.95,0.64,-0.124
CGAACTAGGTCACCAGAACAGTGAAGAGGTTGGA,3.61,2.14,-0.204,1.65,-0.116,5.2,8.46,6.91,5.08,6.61,8.55,8.85,1.39,1.64,1.29,-0.143,2.45,0.0997,4.2,
